This note sets out measurements from PubChem BioAssay AID492997 (Johns Hopkins Ion Channel Center, 2010).

In all, about 4,900 compounds went through this assay and about 2,000 (41%) were called active.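 Rule for the calls: active = thallium signal drop beyond 5 SD of the untreated control mean, on both duplicate plates; inactive = the rest.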 The set was probably picked from earlier hits. The list is a sample of the results.

The assay is described as follows: nonspecific activity without KCNK9 expression – cell-based, second counter screen, non-induced KCNK9-HEK293, counter-screen for KCNK9 inhibitor project, confirmation (AID 492997).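 For inhibition: plate controls were buffer only IC0 wells for no effect and SID17386958 at its maximal inhibitory level for full effect.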 The settings on record: non-induced KCNK9-HEK293, FluxOR thallium flux, at 10 µM; hits give high values.
Regarding `CCOC(=O)C(C)n1cnc2scc(-c3ccc(C)c(C)c3)c2c1=O` (stereo not given), the inhibition result was “inactive”.
For `COC(=O)c1cccc(C(=O)N2CCCC(Nc3ccc4c(c3)OCCO4)C2)c1` (stereo not given), the inhibition entry is “inactive”.
As for `CC(C)C(=O)Nc1cccc(NC(=S)NC(=O)C(c2ccccc2)c2ccccc2)c1`, the inhibition was 24% (active).
In the case of `CCN(C(=O)COc1ccc(C(=O)c2ccccc2)cc1)c1ccccc1`, the inhibition is 29% (active).
For the molecule `Fc1ccc(Cn2nnnc2C(c2cccs2)N2CCCCCC2)cc1` (stereo not given), the inhibition was 30.5% (active).
The same measure for `O=C(Nc1ccccc1[N+](=O)[O-])C1C(c2ccccc2)=C1c1ccccc1`: 26% (active); for `COC(C(=O)Nc1ccc(S(=O)(=O)Nc2ccc(C)c(C)c2)cc1)c1ccccc1` (stereo not given): “inactive”; for `Cc1ccc(N2CCN(S(=O)(=O)c3ccc(F)cc3)CC2)c(C)c1`: “inactive”.
Take `CCCCOC(=O)CCCc1ccc([N+](=O)[O-])cc1[N+](=O)[O-]`: the inhibition result is “inactive”.
As for `COc1ccc(C(=O)NN2C(=O)C3C(c4ccccc4)C=CC(c4ccccc4)C3C2=O)cc1` (stereo not given), the inhibition entry was “inactive”.
The entry for `CCOC(=O)c1c(NC(=O)CCCN2CCOCC2)sc2c1CC(C)(C)OC2` is “inactive”.
The same measure for `Cc1cc2ccccn2c1C(=O)c1cccc(S(=O)(=O)N2CCOCC2)c1`: “inactive”; for `COc1ccc(Nc2ncnc3sc(-c4ccccc4)cc23)c(OC)c1`: “inactive”; for `Cc1cc(C=O)c(C)n1-c1ccc(NC2CCCCC2)c([N+](=O)[O-])c1`: 55% (active).
The entry for `COc1ccc(C(=O)C2CCCN(Cc3ccc4nonc4c3)C2)c(C)c1` (stereo not given) is “inactive”; for `O=C(Oc1ccc(Br)cc1C(=S)N1CCOCC1)c1cccc([N+](=O)[O-])c1` it is “inactive”; for `O=C(Cn1cc(C(=O)c2cccs2)c2ccccc21)NCc1cccs1` it is 29.5% (active).
With `Cc1ccc(NC(=O)c2cc([N+](=O)[O-])ccc2Cl)c(O)c1`, the inhibition was 32% (active).
The figure for `O=C(Nc1cc(Cl)cc(Cl)c1)C(NCCCO)c1ccccc1` (stereo not given) is 29% (active).
The same measure for `Cc1cccc(NC(=O)CN2CCCN(S(=O)(=O)c3ccc(Br)s3)CC2)c1`: 39.5% (active); for `Cc1ccc(CN2CCN(/N=C/c3ccco3)CC2)c(C)c1`: “inactive”; for `CCCCn1ccnc1C(=O)c1cccc(S(=O)(=O)N2c3ccccc3CC2C)c1` (stereo not given): 46.5% (active).
The entry for `O=C(NCc1ccco1)c1ccc(NS(=O)(=O)c2cccc([N+](=O)[O-])c2)cc1` is “inactive”; for `COc1ccc(NC(=O)CN(C)CC(=O)Nc2cccc(C(F)(F)F)c2)cc1` it is “inactive”; for `O=S(=O)(Nc1cccc(Oc2ccc(Cl)cc2)n1)c1ccc(F)cc1` it is “inactive”.
For `CCOc1cccc(OCCCOc2cccc3cccnc23)c1`, the inhibition entry is “inactive”.
Regarding `COc1cc(C2CC(=O)N3CN(Cc4ccccc4)CSC3=C2C#N)ccc1OCc1ccccc1` (stereo not given), the inhibition entry is “inactive”.
The same measure for `Cc1ccc(SCC(=O)c2cc(C)c(OC(=S)N(C)C)c(C)c2)cc1`: 34% (active); for `Cc1[nH]c2ccccc2c1CCN(Cc1cccs1)C(=S)NC(C)(C)C`: “inactive”; for `COc1ccc(C2CC(c3cccs3)=Nc3ccccc3S2)cc1OC` (stereo not given): 33% (active).
The same measure for `O=c1cc(CN2CCN(c3cccc(Cl)c3)CC2)c2cc3c(cc2o1)CCCC3`: “inactive”; for `Cc1cccc(NC(=O)N(Cc2cc3cc(C)cc(C)c3[nH]c2=O)CC2COCCO2)c1` (stereo not given): “inactive”; for `CC(Oc1ccc2ccccc2c1)C(=O)NNC(=S)NC(=O)c1ccco1` (stereo not given): “inactive”.
The same measure for `Cc1cc(C)cc(NC(=O)CSCc2cnn(-c3ccccc3)c2-n2cccc2)c1`: “inactive”; for `CC1CCN(C(=O)c2ccc(CSc3ccc(Cl)cc3)cc2)CC1`: 36% (active).
As for `O=C(Nc1ccc(S(=O)(=O)N2CCCCC2)cc1)C1CCN(C(=O)c2ccc(F)cc2)CC1`, the inhibition entry was “inactive”.
The figure for `Cc1cccc(NC(=O)c2sc3nc4c(c(-c5ccco5)c3c2N)CCC4)c1` is 38.5% (active); for `COc1ccc(C(CCN(Cc2ccc(OC)c(OC)c2)C(=O)CCl)c2ccccc2)cc1` (stereo not given) it is “inactive”; for `O=C1c2ccccc2S(=O)(=O)N1CC(O)Cn1c2ccccc2c2ccccc21` (stereo not given) it is “inactive”.
The figure for `O=C(N/N=C/c1ccccn1)c1cccc(NC(=O)c2ccc(Cl)cc2)c1` is 22.5% (active); for `CCOc1ccccc1NC(=O)C12CC3CC(C1)CC(c1ccc(C)cc1)(C3)C2` it is “inactive”; for `CCOc1ccc(OCc2ccc(C(=O)Nc3cccc(C)n3)o2)cc1` it is “inactive”.
`CCOC(=O)N/N=C/c1cn(Cc2ccccc2Cl)c2ccccc12`: the inhibition is 25.5% (active).
With `CCOC(=O)[C@@H]1[C@H]2COc3ccc(Br)cc3[C@H]2N2C(=O)N(c3ccc(Cl)cc3)C(=O)[C@@]12C`, the inhibition is 36% (active).
The figure for `CSc1cccc(NC(=S)N(C(C)C)C(C)c2ccccn2)c1` (stereo not given) is 24.5% (active); for `COc1ccccc1C(c1nnnn1C(C)(C)C)N1CCN(Cc2ccccc2)CC1` (stereo not given) it is 37.5% (active); for `COc1ccc(C(=O)C2CCCN(C(=O)c3cc(C)on3)C2)cc1F` (stereo not given) it is “inactive”.
The same measure for `Cc1cc(Oc2ccc(Cl)cc2)nc(SCC(=O)c2ccccc2)n1`: 28% (active).
The same measure for `CCCC1=Nc2cc(C(=O)NCc3ccco3)ccc2Sc2ccccc21`: 39.5% (active); for `COc1ccc(/C=C2\CCc3ccccc3C2=O)c(OC)c1OC`: “inactive”.
On to `Cn1nc(-c2ccccc2)c(CSc2cccc(Cl)c2)c1Cl`, for which the inhibition was 38% (active).
The figure for `N#Cc1nc(Cc2cccc3ccccc23)oc1NCc1ccc2c(c1)OCO2` is 53.5% (active); for `CCC/C=C(\CCC)C(NC(=O)Cc1ccccc1)c1ccc(C(=O)OC)cc1` (stereo not given) it is 53% (active); for `Cc1ccc(C(=O)c2c(NC(=O)c3ccncc3)sc3c2CCCC3)cc1` it is “inactive”.
The entry for `CCOC(=O)C1(CCOc2ccccc2)CCN(Cc2cc(OC)c(O)cc2Cl)CC1` is “inactive”; for `COc1ccc(C(C)=O)cc1COc1ccc(Cl)c(C)c1` it is 37% (active).
The entry for `CCC1(C)Cc2c(sc3[nH]c(=S)n(Cc4ccccc4)c(=O)c23)CO1` (stereo not given) is “inactive”.
In the case of `CCCCCC(O)c1cccc(OCc2ccc3ccccc3n2)c1` (stereo not given), the inhibition was 38.5% (active).
The entry for `Cc1ccc(Cn2ccc(NC(=O)c3cc(C(C)C)on3)n2)cc1` is “inactive”.
For the molecule `COc1ccccc1/C=C/C=N/n1c(-c2ccc(Cl)cc2Cl)n[nH]c1=S`, the inhibition result is “inactive”.
`O=C(OCC(=O)N(CCc1ccccc1)Cc1ccccc1)c1ccccc1[N+](=O)[O-]`: the inhibition result was “inactive”.
The figure for `COc1cccc(NC(=S)N(CCc2c(C)[nH]c3ccccc23)Cc2ccco2)c1` is 30% (active); for `COC(=O)c1sc(-c2ccc(C(C)(C)C)cc2)cc1NC(=O)/C=C/C(=O)O` it is “inactive”; for `CCN(CC)C(=O)CC1(c2ccccc2OC)CCOC(C(C)C)C1` (stereo not given) it is 38% (active).
The figure for `CC1=NN(c2cccc(Cl)c2)C(=O)C12CC(C)=C(C)CS2` (stereo not given) is 40.5% (active); for `CN(CCC(=O)Nc1cc(S(=O)(=O)N(C)C)ccc1Cl)CC(=O)Nc1ccc(F)cc1` it is 42% (active).
The same measure for `CC1CCN(C(=S)c2ccc(-c3ccc(Cl)cc3Cl)o2)CC1`: “inactive”; for `CCCCN(Cc1ccccc1)C(=O)C1CCN(Cc2sccc2C)CC1`: “inactive”; for `CCc1nnc(NS(=O)(=O)c2ccc(NC(=S)NC(=O)/C=C/c3cccs3)cc2)s1`: “inactive”.
In the case of `CCN(CC)S(=O)(=O)c1ccc(N(C)Cc2ccc(C(F)(F)F)cc2)nc1`, the inhibition is 39.5% (active).
On to `O=C(NCCCc1ccccc1)c1cc(COc2c(F)cccc2F)on1`, for which the inhibition entry is “inactive”.
The same measure for `CC1(C)CC(N2CCN(C(c3ccccc3)c3ccccc3)CC2)=CC(=[N+]2CCCCC2)C1`: 36% (active).
For `Cc1cc(C)cc(OCC(=O)Nc2cc(NC(=O)COc3cc(C)cc(C)c3)cc(C(=O)O)c2)c1`, the inhibition result was “inactive”.
The same measure for `COCCNc1cc(-c2ccccc2)nc2cc(-c3cccc(F)c3)nn12`: 30% (active); for `O=C(Nn1c(SCc2ccc([N+](=O)[O-])cc2)nc2ccccc2c1=O)c1ccc(F)cc1`: “inactive”; for `CCCOc1ccc2c3c(c(=O)oc2c1OCCC)CCC3`: 48.5% (active).
The same measure for `CCCCCCCCn1c2c(c(=N)c3c1CCC3)CCCC2`: 27% (active).
The entry for `Clc1cccc(-c2nc3nc4ccccc4nc3n2Cc2ccco2)c1` is “inactive”; for `Cc1nc(N2CCN(c3ccccn3)CC2)c2c(C)c(C(=O)Nc3ccc(F)c(Cl)c3)sc2n1` it is 24.5% (active); for `Cc1ccc(OS(=O)(=O)c2ccc(-c3csc(C)n3)s2)c(C)c1` it is “inactive”.
As for `CC(C)(C)C1CCC(C(=O)NCC(c2cccs2)N2CCOCC2)CC1` (stereo not given), the inhibition result is “inactive”.
For `CC1=CC(C)(C)N(C(=O)CSc2nnc(-c3ccccc3)o2)c2ccc(C)cc21`, the inhibition result was “inactive”.
The same measure for `CCCCN(CC)C(=O)C1CCCN(S(=O)(=O)c2cccc3nsnc23)C1` (stereo not given): “inactive”.
The figure for `CCOc1ccc(C(C)C)cc1S(=O)(=O)n1nc(C)cc1C` is 39.5% (active); for `O=C1c2ccccc2C2=Nc3ccccc3SC(c3ccccc3F)C12` (stereo not given) it is 45.5% (active).
The entry for `CN(C)S(=O)(=O)N1CCC(Oc2cccc(C(=O)NCCCC3CCCC3)c2)CC1` is “inactive”; for `CCOc1ccc(C2c3[nH]c4ccccc4c3CCN2Cc2cccn2-c2ncccn2)cc1` (stereo not given) it is 25.5% (active); for `O=C(NC(=S)Nc1ccccc1C(=O)O)c1ccc(-c2ccc(Br)cc2)o1` it is “inactive”.
As to `Cc1[nH][nH]c(=O)c1C(c1ccc(-c2ccc(Cl)cc2)o1)c1c(C)[nH][nH]c1=O`, the inhibition entry is “inactive”.
The same measure for `COc1ccc(-c2oc(/N=C/N3CCCC3)c(C#N)c2-c2ccc(OC)cc2)cc1`: “inactive”; for `Fc1cccc(Cl)c1CSc1ccc(-c2ccco2)nn1`: 32% (active); for `COc1cc(NC(=S)NCCSc2ccc(C)cc2)cc(OC)c1`: 24% (active).
The figure for `O=C(Nc1ccc(Br)c2cccnc12)c1ccc(Cn2cc([N+](=O)[O-])cn2)o1` is 31% (active); for `COc1ccc(-c2nc(CCNC(=O)c3ccc(Br)o3)cs2)cc1` it is “inactive”.
As to `C/C(=N\NC(=S)Nc1ccc(C)cc1)c1cc2ccccc2o1`, the inhibition entry is “inactive”.
The same measure for `COc1ccc(C(=O)Nc2ccccc2C(=O)N/N=C/c2ccccc2OC)cc1`: 31% (active).
The entry for `CCOc1ccc2[nH]c(=O)c(CN(Cc3nnnn3CCc3ccccc3)CC3CCCO3)cc2c1` (stereo not given) is “inactive”; for `COc1ccc(C2CC(c3cccs3)=NN2c2ccccc2)cc1` (stereo not given) it is 34% (active).
The entry for `C[C@@]12C(=O)N(c3cccc(Br)c3)C(=O)N1[C@H](c1ccc(Cl)cc1)[C@@H]1C(=O)N(C3CCCCC3)C(=O)[C@@H]12` is “inactive”; for `Cc1onc(-c2ccc(Cl)cc2)c1-c1ccnn1S(=O)(=O)c1ccc(Cl)cc1` it is 46.5% (active).

One may read the inhibition as how much of the control response was suppressed.
